PubChem BioAssay AID1850 (Southern Research Specialized Biocontainment Screening …, 2009)
About 1,000 (0.32%) of roughly 310,000 compounds were called active. These entries were drawn from the full list. Measured potencies and affinities stand elsewhere. A number with no mark means an inactive call. How the calls were made is not given here.

Experiment: Inhibition of PhoP regulon, Salmonella typhi GFP reporter cells, confirmation, 4 h (AID 1850);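 further: 0% = induced wells with vehicle and 100% = uninduced wells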
Conditions: Salmonella Typhi PhoP-promoter GFP reporter, fluorescence, at 50 µM, active compounds read high
COc1ccccc1CN1C[C@@H]2C[C@@H](c3ccccc3C)N3CCC[C@@]23C1=O showed an inhibition of -4.27%. Compound COCCNc1nc(-c2cc(-c3ccccc3)on2)cc(C(C)C)n1 has an inhibition of -5.87%. Work on Cc1c(C(=O)Nc2c(N)nc(SCC(=O)NCC3CCCO3)[nH]c2=O)cccc1[N+](=O)[O-] (configuration not stated) yielded an inhibition of -5.44%. In the case of CCOC(=O)C1CCN(C(=S)NC2CC3C=CC2C3)CC1 (configuration not stated), the inhibition is reported as 6.08%. Compound COc1ccc(-n2nc(C)cc2N)cc1 has an inhibition of 4.84%. For COc1ccc(C(=O)NNC(=S)NC(=O)c2ccc(OC)cc2)cc1, the inhibition was 5.93%. In the case of Cc1cccc(C(=O)NNC(=S)NC(=O)c2ccccc2)c1, the inhibition is reported as 18.6%. COc1ccc(C(=O)NC(=S)NNC(=O)c2ccc(C)cc2)cc1 gave an inhibition of 18.1%. COc1ccc(C(=O)NNC(=S)NC(=O)c2ccc(Cl)cc2)cc1 showed an inhibition of 4.94%. Work on O=C(NNC(=S)NC(=O)c1cccs1)c1ccc(O)cc1 yielded an inhibition of -3.75%. In the case of Cc1cccc(C(=O)NC(=S)NNC(=O)c2cccs2)c1, the inhibition is reported as -3.39%. For Cc1ccc(CSc2nnc(-c3cccc(S(=O)(=O)N4CCOCC4)c3)n2CC(C)C)cc1, the inhibition was 10.2%. CCOC(=O)[C@@H]1CCNC[C@@H]1c1ccccc1 gave an inhibition of -2.58%. CCC(C)Sc1nnc(NC(=O)c2ccco2)s1 (configuration not stated) showed an inhibition of -2.84%. Compound CC(C)(C)c1ccccc1N=Cc1ccc2ccccc2n1 has an inhibition of -21.3%. For Cc1onc(-c2ccc(Cl)cc2)c1-c1ccnn1S(=O)(=O)c1cccc(C(F)(F)F)c1, the inhibition was -8.24%. Compound Cc1ccccc1NC(=S)N(Cc1cccnc1)Cc1ccccc1Cl has an inhibition of -8.27%. For CCOC(=O)C1CCN(Cc2c(F)cccc2Cl)CC1, the inhibition was -1.3%. For COc1ccc(C(=O)C2CCCN(C(=O)c3ccc(F)cc3)C2)cc1OC (configuration not stated), the inhibition was -6.1%. In the case of O=C(Nc1ccc(F)cc1)c1cccnc1, the inhibition is reported as -6.59%. In the case of CCOC(=O)C1=C(C)Nc2nc3ccccc3n2C1c1ccccc1 (configuration not stated), the inhibition is reported as -6.62%. Cc1cccc(C2N=C(N)Nc3nc4ccccc4n32)c1 (configuration not stated) showed an inhibition of 1.47%. CCn1c2ccccc2c2cc(C3N=C(N)Nc4nc5ccccc5n43)ccc21 (configuration not stated) gave an inhibition of 6.06%. In the case of Cc1ccc(C2N=C(N)Nc3nc4ccccc4n32)cc1 (configuration not stated), the inhibition is reported as -13.9%. Work on NC1=NC(c2ccccc2Cl)n2c(nc3ccccc32)N1 (configuration not stated) yielded an inhibition of 4.77%. Work on NC1=NC(c2ccc(Cl)cc2)n2c(nc3ccccc32)N1 (configuration not stated) yielded an inhibition of -5.56%. In the case of CCCCCOc1ccc(CSCCNC(=S)Nc2ccccc2)cc1, the inhibition is reported as -18.1%. Compound CC(C)CN(C(=O)COC(=O)CSc1ccccc1F)c1c(N)n(Cc2ccccc2)c(=O)[nH]c1=O has an inhibition of 4.09%. Compound COc1cc(C2/C(=C(\O)c3ccc4c(c3)CC(C)O4)C(=O)C(=O)N2CCN2CCOCC2)cc(OC)c1OC (configuration not stated) has an inhibition of -7.62%. CC(C)(C)NC(=O)/C(=C/c1ccccc1F)NC(=O)c1ccc([N+](=O)[O-])cc1 gave an inhibition of 7.24%. In the case of CC(C)NC(=O)NC(=O)CN1C(=O)NC2(CCc3ccccc3C2)C1=O (configuration not stated), the inhibition is reported as -20.4%. Work on C/C=C/C(=O)Nc1nnc(C2CCCCC2)s1 yielded an inhibition of -12.4%. In the case of COC(=O)C1CCCCN1C(=O)c1ccc2oc(Cc3ccccc3)nc2c1 (configuration not stated), the inhibition is reported as -3.48%. Compound COc1ccccc1CC(=O)NNS(=O)(=O)c1cccc([N+](=O)[O-])c1 has an inhibition of -15.1%. With c1ccc(C[C@H]2CNCCN2CCC23CC4CC(CC(C4)C2)C3)cc1 the inhibition was 15.7%. Work on Oc1ccc(C[C@@H]2CNCCN2CC2CCCCC2)cc1 yielded an inhibition of -6.54%. c1ccc(C[C@H]2CNCCN2CCCCC2CCCCC2)cc1 gave an inhibition of 1.44%. For CCCCN1CCNC[C@H]1Cc1ccc(O)cc1, the inhibition was 0.57%. Compound Oc1ccc(C[C@H]2CNCCN2CC2CCCCC2)cc1 has an inhibition of -0.4%. Compound Oc1ccc(C[C@H]2CNCCN2CCC23CC4CC(CC(C4)C2)C3)cc1 has an inhibition of -7.57%. For Nc1ccccc1SCC(O)Cn1ccc2ccccc21 (configuration not stated), the inhibition was 0.67%. For CN1CCN(CCC(=O)Nc2cccc(F)c2)CC1, the inhibition was -7.12%. With CCOc1ccc(N(CC(=O)N2CCN(Cc3ccccc3)CC2)S(C)(=O)=O)cc1 the inhibition was 1.84%. COc1ccc(N2CCN(C(=O)c3ccc(CSc4ccccc4)cc3)CC2)cc1 gave an inhibition of 3.8%. Compound CCC(=O)N1CCc2cc(S(=O)(=O)NCCC(=O)NCc3ccc(F)cc3)ccc21 has an inhibition of 5.61%. Work on CN(C(=O)Cc1c(C(=O)O)n(C)c2ccccc12)c1ccc(Cl)cc1 yielded an inhibition of -0.76%. Work on CCOC(=O)C1CN(S(=O)(=O)c2ccccc2)C1 yielded an inhibition of -1.91%. Work on CC(C)CC(NS(=O)(=O)c1cccc(C(=O)O)c1)C(=O)O (configuration not stated) yielded an inhibition of -4.1%. CSc1cccc(NC(=O)c2ccccc2N(C)S(C)(=O)=O)c1 gave an inhibition of 3.99%. Compound CCc1nnc(NC(=O)[C@@H](NC(=O)c2ccc(C(C)(C)C)cc2)C(C)C)s1 has an inhibition of -2.72%. Compound O=C(NNC(=S)NC(=O)c1cccnc1)c1ccc(F)cc1 has an inhibition of 15.9%. With COc1cc(OC)cc(C(=O)NC(=S)NNC(=O)c2cnccn2)c1 the inhibition was -6.65%. O=C(NC(=S)NNC(=O)c1cnccn1)c1ccc(Cl)cc1 gave an inhibition of 10.3%. COc1ccc(C(=O)NC(=S)NNC(=O)c2cnccn2)cc1OC showed an inhibition of 31.3%. COc1cc2oc(=O)cc(C)c2c(OC)c1OC gave an inhibition of -3.26%. In the case of Cc1ccc(NC(=O)C2CCCN(S(=O)(=O)c3cccs3)C2)cc1 (configuration not stated), the inhibition is reported as 3.27%. Work on COc1ccc(N2C(N)=NC(N)=NC2(C)C)cc1 yielded an inhibition of 2.39%. CCOc1ccc(N2C(N)=NC(N)=NC2(C)C)cc1 showed an inhibition of -0.23%. Work on COC(=O)c1ccc(CNC(=O)COC(=O)Cc2ccsc2)cc1 yielded an inhibition of 8.65%. Work on O=C(Nc1ccc(F)cc1)c1sc(Cl)nc1-c1ccccc1 yielded an inhibition of -0.89%. O=C(/C=C/c1ccc(Br)cc1)c1ccco1 gave an inhibition of 2.45%. In the case of O=C(/C=C/c1ccccc1O)c1ccco1, the inhibition is reported as 8.77%. Work on Cc1ccc(-c2cc(-c3ccc(C)cc3)[n+](C)o2)cc1 yielded an inhibition of -2.37%. With COc1ccc(/C=C/C(=O)Oc2ccc(C)cc2)cc1 the inhibition was -5.85%. CCOc1cccc(CN(C)CC2CCCN(CCc3ccc(Cl)cc3)C2)c1O (configuration not stated) showed an inhibition of -8.67%. CN(Cc1ccccc1OCCO)CC1CCCN(CCc2ccc(Cl)cc2)C1 (configuration not stated) gave an inhibition of 0.25%. O=C(Nc1c(C(=O)N2CCOCC2)cnn1-c1ccccc1)c1cccc(F)c1 showed an inhibition of -2.99%. For Cc1ccc2nc(N(CCN3CCOCC3)C(=O)CCS(=O)(=O)c3ccccc3)sc2c1, the inhibition was 0.17%. Work on COc1cnc(-c2ccccn2)[nH]c1=O yielded an inhibition of -0.99%. Work on O=c1[nH]c(-c2ccccn2)nc2ccccc12 yielded an inhibition of -0.6%. Compound O=C(NC1CCCC1)C(c1ccccn1)N(C(=O)c1csnn1)c1ccccc1Br (configuration not stated) has an inhibition of 5.15%. CCN(CC)CCNC(=O)CNC(=O)c1nn(-c2ccc(OC)c(OC)c2)c(=O)c2ccccc12 showed an inhibition of -2.16%. CC(=O)c1cc(C)ccc1OC(=O)c1ccncc1 gave an inhibition of -3.27%. In the case of CN1CCC2(CC1)N=C(c1ccc(F)cc1)C(=S)N2C(=O)c1ccccc1, the inhibition is reported as -2.67%. CN1CCC2(CC1)N=C(c1ccc(F)cc1)C(=S)N2C(=O)c1ccc(C(C)(C)C)cc1 showed an inhibition of 17.9%. With O=C(O)c1ccc(S(=O)(=O)Nc2ccc3c(c2)OCCO3)cc1 the inhibition was -5.88%. For CCCC(=O)Nc1ccc(C(=O)NNC(=O)COc2ccc(Br)c(C)c2)cc1, the inhibition was -2.62%. O=c1[nH]cc(O)c(=O)[nH]1 showed an inhibition of 6.55%. Work on O=c1[nH]cc(-c2ccccc2)c(=O)[nH]1 yielded an inhibition of 2.03%. COC(=O)CN1C2=NCCCN2c2ccccc21 gave an inhibition of 6.91%. With Cc1sc2ccccc2[n+]1CC(=O)c1ccccc1 the inhibition was -4.52%. Cc1sc2cc3c(c(C(=O)c4ccccc4)[n+]2c1C)-c1cccc2cccc-3c12 showed an inhibition of -9.84%. O=C(OCc1ccc(COC(=O)c2cccnc2Cl)cc1)c1cccnc1Cl gave an inhibition of -8.94%. With CCOc1ccc(OCC(=O)N2CCOCC2)cc1 the inhibition was -0.13%. In the case of CCn1nc(C(=O)N2CCN(Cc3ccc4c(c3)OCO4)CC2)c2ccccc2c1=O, the inhibition is reported as -11.3%. Work on CCn1ccc(=O)c2cc3c(cc21)OCO3 yielded an inhibition of -2.2%. In the case of CCn1cc(C(=O)NCCC(=O)OC)c(=O)c2cc3c(cc21)OCO3, the inhibition is reported as 2.1%. Compound CCOC(=O)c1cn(CC)c2cc3c(cc2c1=O)OCO3 has an inhibition of 2.61%. In the case of O=C(Nc1ccccc1C(F)(F)F)N1CCN(c2ccccn2)CC1, the inhibition is reported as 5.82%. Compound O=C(C1CC(c2ccccc2O)=NO1)N1CCc2ccccc2C1 (configuration not stated) has an inhibition of -3.18%. O=C(C[n+]1cccc(CNC(=O)c2ccc(OC(F)F)cc2)c1)Nc1ccc(F)cc1 showed an inhibition of -3.3%. With O=C(C[n+]1cccc(CNC(=O)c2ccc(OC(F)F)cc2)c1)Nc1cccc(C(F)(F)F)c1 the inhibition was 1.69%. Work on O=C(COC(=O)C1=COCCO1)Nc1ccc(F)cc1 yielded an inhibition of 2.51%. Cc1ccc(SCC(=O)Nc2ccc3c(c2)C(=O)NC3=O)cc1 showed an inhibition of 5.23%. In the case of Oc1ccc(C23CC4CC(CC(C4)C2)C3)cc1O, the inhibition is reported as 0.69%. Compound Oc1ccccc1CNCC12CC3CC(CC(C3)C1)C2 has an inhibition of 6.43%. C=CCNC(=O)c1cccc(OC2CCN(CC(C)(C)C)CC2)c1 gave an inhibition of -1.47%.
